Test results as given in PubChem BioAssay (Tox21).
Several values for one entry are separate records, joined by “and”; a condition that tells them apart may be missing. Identical values can stand only once. Results filed as inconclusive are left out. Activity calls are given as the source filed them. Unless noted, calls come from the whole dose curve; as a rule, active = well fitted curve in the direction sought with a large enough effect in the repeat runs; inconclusive = weak or mixed curves; inactive = no such curve, though single readings can be large; an effect the other way counts as inactive or inconclusive.

Legend:
[1] = qHTS assay for small molecule agonists of the p53 signaling pathway (AID 651631; calls by dose curve; note: nearly all actives have a fitted effect of over 15% in size)
Procedure, shortened: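 Read-out is beta-lactamase FRET fluorescence measured 2 h after substrate addition at room temperature, in HCT-116 cells with a p53 response element-driven reporter exposed to compounds for 16 h at 37 °C.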

[2] = qHTS assay for small molecule agonists of the p53 signaling pathway - cell viability (AID 651633; calls by dose curve; note: nearly all actives have a fitted effect of over 30% in size; note: potency is the fitted concentration of half-maximal effect)
Procedure, shortened: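 Viability counter-read: CellTiter-Glo luminescence (30 min, room temperature) in the same p53RE-bla plates. These plates had been exposed to compounds for 16 h at 37 C.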

[3] = qHTS assay to test for compound auto fluorescence at 460 nm (blue) in HEK293 cell free culture (AID 720681)
Procedure, shortened: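 Blue fluorescence (Ex 405/Em 460 nm, triamterene-equivalent) was read immediately after pin transfer of compound or DMSO into medium (DMEM, 10% FBS) without cells.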

[4] = qHTS assay to test for compound auto fluorescence at 590 nm (red) in HEK293 cell free culture (AID 720683)
Procedure, shortened: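 Red-channel autofluorescence of compounds in culture medium (DMEM, 10% FBS), no cells, measured at 540/590 nm. Rose Bengal sodium is the reference fluorophore for equivalence.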

[5] = qHTS assay for identifying genotoxic compounds that show differential cytotoxicity against isogenic chicken DT40 cell lines with known DNA damage response pathways - wild type cell line (AID 743012); note: nearly all actives have a fitted effect of over 60% in size; note: potency is the fitted concentration of half-maximal effect
Procedure, shortened: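 Luminescent ATP viability signal (CellTiter-Glo, 30 min RT) recorded after wild type DT40 cells were incubated with compounds for 40 h at 37 C/5% CO2.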

[6] = qHTS assay for identifying genotoxic compounds that show differential cytotoxicity against isogenic chicken DT40 cell lines with known DNA damage response pathways - Rev3 mutant cell line (AID 743014); note: nearly all actives have a fitted effect of over 55% in size; note: potency is the fitted concentration of half-maximal effect
[7] = qHTS assay for identifying genotoxic compounds that show differential cytotoxicity against isogenic chicken DT40 cell lines with known DNA damage response pathways - Rad54/Ku70 mutant cell line (AID 743015); note: nearly all actives have a fitted effect of over 60% in size; note: potency is the fitted concentration of half-maximal effect
[8] = qHTS assay to identify small molecule antagonists of the androgen receptor (AR) signaling pathway - cell viability counter screen (AID 743033; note: nearly all actives have a fitted effect of over 45% in size)
[9] = qHTS assay to identify small molecule antagonists of the androgen receptor (AR) signaling pathway using the MDA cell line - cell viability counter screen (AID 743041; note: nearly all actives have a fitted effect of over 45% in size)
Procedure, shortened: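 Using the breast carcinoma line MDA-kb2 AR-luc, test chemicals were co-incubated with R1881 for 16 h; CellTiter-Fluor reagent, added at 15.5 h, provided a fluorescence measure of live cells.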

[10] = qHTS assay to identify small molecule antagonists of the thyroid receptor (TR) signaling pathway - cell viability counter screen (AID 743064); note: nearly all actives have a fitted effect of over 50% in size; note: potency is the fitted concentration of half-maximal effect
Procedure, shortened: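 Fluorescence from CellTiter-Fluor, added after 23.5 h exposure at 37 °C, reported viability of GH3.TRE-Luc cells co-treated with compound and 1 nM T3. Measured in the same wells as the luciferase TR readout.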

[11] = qHTS assay to identify small molecule antagonists of the thyroid receptor (TR) signaling pathway (AID 743065); note: nearly all actives have a fitted effect of over 55% in size; note: potency is the fitted concentration of half-maximal effect
Procedure, shortened: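 Antagonism measured as loss of luciferase signal in GH3 cells stably carrying a TRE-luciferase reporter, co-treated with compound and T3 (1 nM final) for 23.5 h at 37 C. Viability was read in the same well by CellTiter-Fluor.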

[12] = tested on: thyroid hormone receptor (rat, GH3 cells); test: qHTS assay to identify small molecule agonists of the thyroid receptor (TR) signaling pathway (AID 743066; calls by dose curve)
[13] = qHTS assay to identify small molecule antagonists of the estrogen receptor alpha (ER-alpha) signaling pathway - cell viability counter screen (AID 743074; calls by dose curve;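 note: HEK293 cells carrying ER-alpha-UAS-bla reporter stimulated with 17beta-estradiol; nearly all actives have a fitted effect of over 45% in size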; note: potency is the fitted concentration of half-maximal effect)
[14] = target: Estrogen receptor (Homo sapiens) (UniProt P03372); test: qHTS assay to identify small molecule agonists of the estrogen receptor alpha (ER-alpha) signaling pathway (AID 743075; calls by dose curve;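 note: HEK293 GripTite cells with ER-alpha and UAS-driven beta-lactamase reporter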)
Estrogen receptor (Homo sapiens), sequence (P03372 whole entry, looked up): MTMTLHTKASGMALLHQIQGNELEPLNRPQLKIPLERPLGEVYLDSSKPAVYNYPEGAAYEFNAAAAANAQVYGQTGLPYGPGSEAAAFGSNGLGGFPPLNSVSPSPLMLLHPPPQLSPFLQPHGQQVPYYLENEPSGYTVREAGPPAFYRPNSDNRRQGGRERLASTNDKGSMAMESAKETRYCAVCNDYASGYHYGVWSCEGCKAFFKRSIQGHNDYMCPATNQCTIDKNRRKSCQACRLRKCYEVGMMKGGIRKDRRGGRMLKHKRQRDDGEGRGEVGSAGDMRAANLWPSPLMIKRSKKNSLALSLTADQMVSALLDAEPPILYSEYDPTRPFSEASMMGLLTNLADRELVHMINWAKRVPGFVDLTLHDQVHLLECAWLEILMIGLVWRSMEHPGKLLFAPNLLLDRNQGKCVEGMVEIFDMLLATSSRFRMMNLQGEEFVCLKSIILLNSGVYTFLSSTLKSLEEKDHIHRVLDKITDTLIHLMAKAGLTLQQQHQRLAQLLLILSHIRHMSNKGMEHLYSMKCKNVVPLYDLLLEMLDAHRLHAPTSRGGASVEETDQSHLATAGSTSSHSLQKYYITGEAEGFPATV

[15] = target: Estrogen receptor (Homo sapiens) (UniProt P03372); test: qHTS assay to identify small molecule agonists of the estrogen receptor alpha (ER-alpha) signaling pathway using the BG1 cell line (AID 743079); note: nearly all actives have a fitted effect of over 20% in size; note: potency is the fitted concentration of half-maximal effect
[16] = qHTS assay to identify small molecule antagonists of the estrogen receptor alpha (ER-alpha) signaling pathway using the BG1 cell line (AID 743080; calls by dose curve;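 note: BG1 cells stimulated with 17beta-estradiol alongside compound; series mostly up to about 70 µM; nearly all actives have a fitted effect of over 25% in size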)
Procedure, shortened: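 BG1-Luc-4E2 cells (endogenous full-length ER-alpha, stable 4×ERE-luciferase) were starved 5 days in phenol-red-free medium with 10% charcoal-stripped FBS, plated 24 h, then given compound plus 17beta-estradiol for 21.5 h at 37 C; ONE-Glo luminescence read after 30 min.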

[17] = qHTS assay to identify small molecule antagonists of the estrogen receptor alpha (ER-alpha) signaling pathway using the BG1 cell line - cell viability counter screen (AID 743081);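 note: compound given together with 17beta-estradiol as the ER stimulus; series mostly up to about 70 µM; nearly all actives have a fitted effect of over 45% in size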
[18] = qHTS assay to identify small molecule that activate the aryl hydrocarbon receptor (AhR) signaling pathway - cell viability counter screen (AID 743086); note: nearly all actives have a fitted effect of over 45% in size; note: potency is the fitted concentration of half-maximal effect
Procedure, shortened: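 Cytotoxicity counter screen: CellTiter-Fluor signal (30 min, 37 C) in 4000 HepG2 cells/well carrying the DRE-luciferase reporter, following 24 h compound exposure at 37 C.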

[19] = target: Peroxisome proliferator-activated receptor gamma (Homo sapiens) (UniProt P37231); test: qHTS assay to identify small molecule agonists of the peroxisome proliferator-activated receptor gamma (PPARg) signaling pathway (AID 743094; active = well fitted activation curve with a large enough effect in the signal ratio in the repeat runs, not every such curve was filed as active; the % refers to the signal ratio)
Peroxisome proliferator-activated receptor gamma (Homo sapiens), sequence (P37231 whole entry, looked up): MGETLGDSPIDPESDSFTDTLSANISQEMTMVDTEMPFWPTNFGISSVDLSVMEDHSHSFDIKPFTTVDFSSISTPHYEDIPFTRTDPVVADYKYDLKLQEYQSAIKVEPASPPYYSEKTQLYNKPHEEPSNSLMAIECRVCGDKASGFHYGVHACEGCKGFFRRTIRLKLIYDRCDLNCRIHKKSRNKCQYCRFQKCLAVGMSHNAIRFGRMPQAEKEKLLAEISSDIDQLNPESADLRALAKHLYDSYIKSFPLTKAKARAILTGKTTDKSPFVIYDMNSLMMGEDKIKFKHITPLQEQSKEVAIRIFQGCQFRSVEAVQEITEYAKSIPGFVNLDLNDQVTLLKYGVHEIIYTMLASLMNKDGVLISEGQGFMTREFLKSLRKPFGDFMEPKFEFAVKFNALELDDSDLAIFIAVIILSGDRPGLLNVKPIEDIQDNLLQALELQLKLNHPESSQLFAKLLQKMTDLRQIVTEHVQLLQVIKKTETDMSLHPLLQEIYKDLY
Procedure, shortened: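 Reporter activation was scored by fluorescence of cleaved LiveBLAzer B/G substrate (1 h, room temperature) in PPARg-bla HEK293H cells previously treated 17 h at 37C with DMSO-dissolved compounds.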

[20] = target: Nuclear receptor subfamily 1 group I member 2 (Homo sapiens) (UniProt O75469); test: CYP3A4 induction through human pregnane X receptor (PXR) by small molecules, qHTS assay (AID 1346984); note: nearly all actives have a fitted effect of over 40% in size; note: potency is the fitted concentration of half-maximal effect
Procedure, shortened: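 Induction measured in HepG2-based DPX-2 cells co-expressing human PXR and a CYP3A4 promoter-driven luciferase. After a 24-hour compound exposure, cells received CYP3A4 luciferin substrate at 3uM final for 3 hours, and light output was then recorded.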

Measured: Potency

CCN1C[C@]2(COC)[C@H](O)C[C@H](OC)[C@@]34[C@@H]5C[C@@]6(O)[C@H](OC(=O)c7ccccc7)[C@@H]5[C@@](OC(C)=O)([C@@H]([C@H](OC)[C@H]23)[C@@H]14)[C@@H](O)[C@@H]6OC
not listed: [20]
inactive: all other assays above

C[C@]12CC[C@H](O)C[C@H]1CC[C@@H]1[C@@H]2CC[C@]2(C)[C@@H](c3ccc(=O)oc3)C[C@H]3O[C@]132
active: [2] 0.75 µM | [5] 7.5 µM | [6] 13.3 µM | [7] 13.3 µM | [13] 1.34 µM | [15] 0.944 µM | [20] 5.01 µM
inactive: [3] | [4] | [10] | [12] | [14] | [17] | [18]

COc1ccc2c3c1O[C@H]1C(=O)CC[C@H]4[C@@H](C2)N(C)CC[C@]314
not listed: [1] | [3] | [4] | [11] | [13] | [16]
inactive: all other assays above

CCC(C)(S(=O)(=O)CC)S(=O)(=O)CC
not listed: [5] | [8] | [17]
inactive: all other assays above

NC1=NC(=O)N2CC12 (stereo unspecified)
not listed: [1] | [2]
inactive: all other assays above

O=C1OC2(c3cc(Br)c(O)cc3Oc3c2cc(Br)c(O)[c]3[Hg])c2ccccc21 (stereo unspecified)
active: [5] 10.1 µM | [6] 11.4 µM | [7] 10.1 µM
not listed: [4] | [11] | [12] | [17]
inactive: all other assays above

CN(C)[C@H](Cc1ccccc1)c1ccccc1
not listed: [1] | [2] | [8]
inactive: all other assays above

O=C1C=C2C=C[C@@H]3C[C@@]2(O1)[C@H]1CCCCN31
active: [5] 7.5 µM | [6] 10.6 µM | [7] 5.96 µM | [10] 11.9 µM | [11] 6.68 µM | [18] 15 µM
inactive: [2] | [3] | [4] | [8] | [12] | [13] | [14] | [20]

OC(c1ccccc1)(c1ccccc1)C1CN2CCC1CC2 (stereo unspecified)
active: [5] 26.6 µM | [11] 29.8 µM
not listed: [1] | [3] | [6] | [7] | [10]
inactive: all other assays above

Oc1ccc2c3c1O[C@H]1[C@@H](O)CC[C@@]4(O)[C@@H](C2)N(CC2CCC2)CC[C@]314
not listed: [1] | [16] | [20]
inactive: all other assays above

CC(C)[C@@]1(NC(=O)[C@@H]2C[C@@H]3c4cccc5[nH]cc(c45)C[C@H]3N(C)C2)O[C@@]2(O)[C@@H]3CCCN3C(=O)[C@H](Cc3ccccc3)N2C1=O
active: [5] 29.8 µM | [7] 23.7 µM and 26.6 µM | [10] 23.7 µM and 21.1 µM | [11] 23.7 µM and 26.6 µM
not listed: [3] | [6] | [18] | [19] | [20]
inactive: all other assays above
